Compound activity as filed in PubChem BioAssay.
TCR-CD3 inh: blocks the human TCR-CD3 interaction | TAMRA-labeled TCR probe fluorescence, biochemical | inhibition, % at 9.4 µM | 0.37% of 360,000 active;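 note: recombinant mutant TCR 2C K166C tagged with TAMRA read by polarization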
MBD2 DNA inh: blocks human MBD2 binding to methylated DNA; AID 686964; 0.31% of 370,000 active; inhibition, % at 4.4 µM; TR-FRET, MBD2 binding to methylated oligonucleotide; in the data active = inhibition above about 13%
UHRF1 binding: blocks human UHRF1 binding to methylated DNA. Q96T88. UHRF1 binding to methylated oligo, TR-FRET. inhibition, % at 4.4 µM. 0.75% of 370,000 active. AID 687016; in the data active = inhibition above about 21%;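 note: UHRF1 SRA domain binding a hemimethylated CpG hairpin DNA probe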
LEDGF integ inh: blocks HIV-1 LEDGF/p75-dependent DNA integration; TR-FRET IN-LEDGF/p75 DNA integration, Eu/Cy5; inhibition, % at 3.7 µM; 0.64% of 370,000 active; AID 743269;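 active = inhibition above the screen-wide mean plus 3 SD, cut at about 13% in these data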;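 note: signal is the Cy5 over europium emission ratio at 671 and 618 nm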
Rin1-Abl PPI inh: human Rin1-Abl interaction inhibition. AID 588664. inhibition, % at 7.35 µM. 0.4% of 360,000 active. P00519+Q13671. TR-FRET Rin1/Abl binding, biochemical; in the data active = inhibition above about 5%, passing the limit was not always enough
BSA probe FL: BSA probe counter-screen for TCR-CD3 inhibitors; shares compounds with TCR-CD3 inh; TAMRA-labeled BSA probe fluorescence counterscreen; inhibition, % at 9.4 µM; 10% of 1,200 active; in the data active = inhibition above about 23%
TCR-CD3 conf: confirmation of human TCR-CD3 interaction inhibitors | shares compounds with TCR-CD3 inh | TAMRA-labeled TCR probe fluorescence binding assay | inhibition, % at 9.4 µM | 48% of 1,200 active
Of the large screens only hits and unclear results are named; the others gave an inactive call (follow-up assays come after a bar, where shown). Sampled rows, rich in hits. Any-hit rate of the full collection: about 2%. Cut-off read from the data, not from the text of the source, unless noted: active = inhibition above about 19%; inactive = the rest.

NC(=O)[C@H]1CC2(CC(c3cccc(NC(=O)COc4ccc(Cl)cc4)c3)=NO2)CN1C(=O)CC(c1ccccc1)c1ccccc1 (stereo partly drawn)	TCR-CD3 inh 54.3 | BSA probe FL inactive | TCR-CD3 conf 30.1
OCC1OC(n2cnc3c(NCCc4ccccc4)ncnc32)C(O)C1O (stereo not drawn)	none
CC(=O)c1ccc(S(=O)(=O)Nc2cccc(-n3cnnn3)c2)cc1	TCR-CD3 inh 20.3, UHRF1 binding 39.7 | BSA probe FL inactive | TCR-CD3 conf inactive
O=C(NNC(=O)C1CCC1)c1ccc(Br)cc1	none
CCN(CC)CCOc1ccc(Br)cc1	none
CC(=O)OCCn1c2nc(=O)[nH]c(=O)c-2nc2cc(C)c(C)cc21	TCR-CD3 inh 36.7 | BSA probe FL 50.5 | TCR-CD3 conf 34.0
CC1CCN(CCCNC(=O)C2CC(=O)N(CCc3ccccc3)C2)CC1 (stereo not drawn)	none
CCC(=O)N(Cc1cc2c(C)ccc(C)c2[nH]c1=O)C1CCCCC1	TCR-CD3 inh 28.9 | BSA probe FL inactive | TCR-CD3 conf inactive
CCCN1CCN(C(=O)c2ccc3[nH]c(C)c(C)c3c2)CC1	none
Cc1cc2c(cc1S(=O)(=O)N1CCN(c3cccc(C)c3C)CC1)OCCN2C	TCR-CD3 inh 127.4 | BSA probe FL inactive | TCR-CD3 conf inactive
COc1ccc(COc2cc(-c3cccc(OC)c3)nc3ccc(NC(=O)c4cccnc4)cc23)cc1	TCR-CD3 inh 37.8 | BSA probe FL inactive | TCR-CD3 conf 22.6
O=C1S/C(=C\c2cccs2)C(=O)N1c1ccc(O)cc1	none
CNC(=S)NNC(=O)c1cccn(Cc2cccc(Cl)c2)c1=O	TCR-CD3 inh 21.7 | BSA probe FL inactive | TCR-CD3 conf 26.6
NC(=O)C1CCN(C(=O)Cc2ccsc2)CC1	none
O=C1NC[C@@H](CCCCN2CCN(CCc3ccc(O)cc3)C(=O)C2=O)N(CCc2ccc(O)cc2)C1=O	none (no result: Rin1-Abl PPI inh)
CC(=O)c1cccc(-c2ccc3c(c2)C(C)(Cc2ccccc2C#N)C(=O)N3)c1 (stereo not drawn)	none
COc1ccc(Cl)cc1C(=O)NC(=S)Nc1cc(-c2nc3ccccc3[nH]2)ccc1C	TCR-CD3 inh 46.7 | BSA probe FL inactive | TCR-CD3 conf inactive
CCCCn1c(SCC(=O)c2c(N)n(C3CC3)c(=O)[nH]c2=O)nc2cc(S(N)(=O)=O)ccc21	none
COc1ccc(N2CCN(C(c3cccs3)C(C)NC(=O)C(=O)N3CCCC3)CC2)cc1 (stereo not drawn)	TCR-CD3 inh 20.4 | BSA probe FL inactive | TCR-CD3 conf inactive
COc1ccc2c(c1)CN1C(=O)N(C3CCCC3)S(=O)(=O)CC21 (stereo not drawn)	none (no result: TCR-CD3 inh, Rin1-Abl PPI inh)
Cc1ccc(S(=O)(=O)Nc2nc3ccccc3nc2NCc2ccco2)cc1	TCR-CD3 inh 67.0 | BSA probe FL inactive | TCR-CD3 conf inactive
Cc1cc(/C=N/n2c(COc3ccccc3C)nc3ccccc3c2=O)c(O)c([N+](=O)[O-])c1	TCR-CD3 inh 20.6 | BSA probe FL inactive | TCR-CD3 conf 52.8
CCCOc1c(OC)cccc1C1CC(=O)Nc2cc(OC)c(OC)c(OC)c21 (stereo not drawn)	none
O=C(NN=Cc1c(O)ccc2ccccc12)c1ccc2c(c1)OCO2	TCR-CD3 inh 20.5 | BSA probe FL inactive | TCR-CD3 conf 22.0
COc1cccc2c(SCC(=O)N/N=C/c3ccc(O)c(O)c3)cc(C)nc12	TCR-CD3 inh 44.8 | BSA probe FL inactive | TCR-CD3 conf 78.7
Cc1ccc(NC2CCCN(C(=O)c3cccnc3)C2)cc1C (stereo not drawn)	none
COc1ccc(/C(C)=N/NC(=O)c2cccc(S(=O)(=O)N3CCCC3)c2)c(O)c1	TCR-CD3 inh 33.6 | BSA probe FL inactive | TCR-CD3 conf 19.5
CC(C)c1cc(C(=O)O)c2ccccc2n1	TCR-CD3 inh 34.4 | BSA probe FL inactive | TCR-CD3 conf inactive
